Measurements: PubChem BioAssay (NCATS)
A number with no mark means an inactive call. Records with an inconclusive call do not appear. Activity calls are given as the source filed them. Calls come from the whole dose curve; as a rule, active = well fitted curve in the direction sought with a large enough effect; inconclusive = small, poorly fitted or top-dose-only effect, or another doubt; inactive = no such curve, though single readings can be large; an effect the other way counts as inactive or inconclusive.

assay: MultiTox-Fluor Cytotoxicity Assay - LYMP1-001 - Dead Cells (AID 946); settings: LYMP1-001 lymphoblastoid cells, dead-cell protease fluorescence; series mostly up to 92.2 µM; cytotoxicity (dead cells): at the top concentration; note: potency is the fitted concentration of half-maximal effect
In short: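 Cytotoxicity as increased dead-cell protease fluorescence (bis-AAF-R110, 485/520 nm), read 60 min after MultiTox-Fluor reagent. Human lymphoblastoid line exposed 16 h; Hill-fitted AC50, with DMSO as 0% and 15 uM tetraoctylammonium bromide as 100%.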

Structure (SMILES)	Potency	cytotoxicity (dead cells) [%]
O=C(O)COc1ccc(Cl)cc1Cl	inactive	
c1ccc(N=Nc2ccccc2)cc1		-12.6
CNC(=O)O/N=C/C(C)(C)SC		-1.93
C=CCc1ccc(OC)cc1		-3.83
ClC1=C(Cl)C2(Cl)C3C(Cl)C=CC3C1(Cl)C2(Cl)Cl (stereo not given)	50.1 µM (active)	
ClC1=C(Cl)C2(Cl)C3C4CC(C5OC45)C3C1(Cl)C2(Cl)Cl (stereo not given)	31.6 µM (active)	
ClC(Cl)=C(c1ccc(Cl)cc1)c1ccc(Cl)cc1	inactive	
C/C=C/c1ccc2c(c1)OCO2		17.4
C=CCc1ccc2c(c1)OCO2		-14.5
COP(=S)(OC)Oc1ccc([N+](=O)[O-])cc1		-16.2

assay: MultiTox-Fluor Cytotoxicity Assay - LYMP1-001 - Live Cells (AID 947); settings: LYMP1-001 lymphoblastoid cells, live-cell protease fluorescence viability; series mostly up to 92.2 µM; activity change, negative = cytotoxicity: at the top concentration; note: potency is the fitted concentration of half-maximal effect;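 for activity change, negative = cytotoxicity: 0% = DMSO only and full inhibition = tetraoctylammonium bromide control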

Structure (SMILES)	activity change, negative = cytotoxicity [%]	Potency
O=C(O)COc1ccc(Cl)cc1Cl	1.94	
CCOCN(C(=O)CCl)c1c(C)cccc1CC	-14	
CNC(=O)O/N=C/C(C)(C)SC	12.2	
CCNc1nc(Cl)nc(NC(C)C)n1	7.5	
C=CCc1ccc(OC)cc1	5.53	
ClC1=C(Cl)C2(Cl)C3C4CC(C5OC45)C3C1(Cl)C2(Cl)Cl (stereo not given)		15.8 µM (active)
ClC(Cl)=C(c1ccc(Cl)cc1)c1ccc(Cl)cc1		inactive
CCc1cccc(CC)c1N(COC)C(=O)CCl	-4.58	
C/C=C/c1ccc2c(c1)OCO2	5.68	
C=CCc1ccc2c(c1)OCO2	-22.8	
COP(=S)(OC)Oc1ccc([N+](=O)[O-])cc1	-17.1	

assay: Cell Viability - LYMP1-002 - Assay at 16 hr (AID 948); settings: LYMP1-002 lymphoblastoid cell viability; series mostly up to 92.2 µM; activity change, negative = cytotoxicity: at the top concentration; note: potency is the fitted concentration of half-maximal effect;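 for activity change, negative = cytotoxicity: 0% = DMSO alone and full effect = 92 µM tetraoctylammonium bromide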
In short: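 ATP luminescence (CellTiter-Glo) was measured after 16 hr compound exposure at 37 C of 2500 lymphoblastoid LYMP1-002 cells per well. Concentration-response curves were fitted with the Hill equation to give AC50.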

Structure (SMILES)	Potency	activity change, negative = cytotoxicity [%]
O=C(O)COc1ccc(Cl)cc1Cl	inactive	
c1ccc(N=Nc2ccccc2)cc1		-4.56
CCOCN(C(=O)CCl)c1c(C)cccc1CC		-18.1
CNC(=O)O/N=C/C(C)(C)SC		-4.27
CCNc1nc(Cl)nc(NC(C)C)n1		-6.58
C=CCc1ccc(OC)cc1		-2.88
ClC1=C(Cl)C2(Cl)C3C4CC(C5OC45)C3C1(Cl)C2(Cl)Cl (stereo not given)	12.6 µM (active)	
ClC(Cl)=C(c1ccc(Cl)cc1)c1ccc(Cl)cc1	inactive	
CCc1cccc(CC)c1N(COC)C(=O)CCl		-12.6
C/C=C/c1ccc2c(c1)OCO2		-2.17
C=CCc1ccc2c(c1)OCO2		-7.09
COP(=S)(OC)Oc1ccc([N+](=O)[O-])cc1		-2.46

assay: MultiTox-Fluor Cytotoxicity Assay - LYMP1-002 - Live Cells (AID 955); settings: LYMP1-002 lymphoblastoid live-cell protease fluorescence viability; series mostly up to 46.1 µM; viability change, negative = cytotoxic: at the top concentration;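 note: cells exposed to compound for 16 hours; % is set by controls: 0 for no effect and ±100 for the full control effect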
In short: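 LYMP1-002 lymphoblastoid cells; 2500 cells/well; 16 hr compound exposure, 37 C; MultiTox-Fluor reagent 60 min RT; live-cell fluorescence Ex/Em=405/510; qHTS concentration-response, Hill-equation AC50; tetraoctylammonium bromide positive control.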

Structure (SMILES)	outcome	viability change, negative = cytotoxic [%]
O=C(O)COc1ccc(Cl)cc1Cl	inactive	
ClC1=C(Cl)C2(Cl)C3C4C=CC(C4)C3C1(Cl)C2(Cl)Cl (stereo not given)		-17.6
O=S1OCC2C(CO1)C1(Cl)C(Cl)=C(Cl)C2(Cl)C1(Cl)Cl (stereo not given)		-16.2
c1ccc(N=Nc2ccccc2)cc1		0.355
CCOCN(C(=O)CCl)c1c(C)cccc1CC		-10.8
CNC(=O)O/N=C/C(C)(C)SC		6.92
CCNc1nc(Cl)nc(NC(C)C)n1		1.53
C=CCc1ccc(OC)cc1		6.04
ClC1=C(Cl)C2(Cl)C3C(Cl)C=CC3C1(Cl)C2(Cl)Cl (stereo not given)		-3.74
ClC(Cl)=C(c1ccc(Cl)cc1)c1ccc(Cl)cc1	inactive	
CCc1cccc(CC)c1N(COC)C(=O)CCl		2.4
C/C=C/c1ccc2c(c1)OCO2		0.928
C=CCc1ccc2c(c1)OCO2		-1.61
COP(=S)(OC)Oc1ccc([N+](=O)[O-])cc1		4.55

assay: MultiTox-Fluor Cytotoxicity Assay - LYMP1-002 - Dead Cells (AID 960); settings: LYMP1-002 lymphoblastoid cells, dead-cell protease fluorescence; series mostly up to 46.1 µM; cytotoxicity (dead cells): at the top concentration; note: nearly all actives have a fitted effect of over 60% in size; note: potency is the fitted concentration of half-maximal effect
In short: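 Readout: fluorescence at 485/520 from cell-impermeant bis-AAF-R110 cleaved by proteases leaking from damaged cells. LYMP1-002 lymphoblastoid line, 16 hr compound treatment at 37 C, concentration-response in qHTS format; Hill-equation AC50 values.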

Structure (SMILES)	Potency	cytotoxicity (dead cells) [%]
O=C(O)COc1ccc(Cl)cc1Cl	inactive	
O=S1OCC2C(CO1)C1(Cl)C(Cl)=C(Cl)C2(Cl)C1(Cl)Cl (stereo not given)	25.1 µM (active)	
c1ccc(N=Nc2ccccc2)cc1		23.5
CNC(=O)O/N=C/C(C)(C)SC		22.2
CCNc1nc(Cl)nc(NC(C)C)n1		3.23
C=CCc1ccc(OC)cc1		-9.07
ClC1=C(Cl)C2(Cl)C3C4CC(C5OC45)C3C1(Cl)C2(Cl)Cl (stereo not given)	20 µM (active)	
ClC(Cl)=C(c1ccc(Cl)cc1)c1ccc(Cl)cc1	inactive	
CCc1cccc(CC)c1N(COC)C(=O)CCl		15.3
C/C=C/c1ccc2c(c1)OCO2		8.67
C=CCc1ccc2c(c1)OCO2		-2.93
COP(=S)(OC)Oc1ccc([N+](=O)[O-])cc1		6.25

assay: MultiTox-Fluor Cytotoxicity Assay - LYMP1-003 - Dead Cells (AID 961); settings: LYMP1-003 lymphoblastoid cells, dead-cell protease fluorescence; series mostly up to 92.2 µM; cytotoxicity (dead cells): at the top concentration; note: nearly all actives have a fitted effect of over 70% in size; note: potency is the fitted concentration of half-maximal effect
In short: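 Dead-cell protease release, detected as bis-AAF-R110 fluorescence at 485/520 nm, was measured in LYMP1-003 cells after 16 h compound treatment at 37 C. AC50 values came from Hill-modeled qHTS curves normalized to DMSO (0%) and 15 uM tetraoctylammonium bromide (100%).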

Structure (SMILES)	Potency	cytotoxicity (dead cells) [%]
O=C(O)COc1ccc(Cl)cc1Cl	inactive	
c1ccc(N=Nc2ccccc2)cc1		-4.2
CNC(=O)O/N=C/C(C)(C)SC		-8.93
CCNc1nc(Cl)nc(NC(C)C)n1		-4.02
C=CCc1ccc(OC)cc1		-11.6
ClC1=C(Cl)C2(Cl)C3C4CC(C5OC45)C3C1(Cl)C2(Cl)Cl (stereo not given)	10 µM (active)	
ClC(Cl)=C(c1ccc(Cl)cc1)c1ccc(Cl)cc1	inactive	
CCc1cccc(CC)c1N(COC)C(=O)CCl		24.5
C=CCc1ccc2c(c1)OCO2		-10.4

assay: MultiTox-Fluor Cytotoxicity Assay - LYMP1-003 - Live Cells (AID 962); settings: LYMP1-003 lymphoblastoid cells, MultiTox-Fluor live-cell protease fluorescence; series mostly up to 92.2 µM; activity change, negative = fewer live cells: at the top concentration;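 note: cells exposed to compound for 16 hours at 37 °C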; note: potency is the fitted concentration of half-maximal effect;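 for activity change, negative = fewer live cells: 0% = DMSO only and full loss = 92 µM tetraoctylammonium bromide; cytotoxic hits lower the live-cell protease signal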
In short: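 Readout: live-cell fluorescence (Ex/Em=405/510) from GF-AFC cleavage after 60 min MultiTox-Fluor reagent at room temperature. Lymphoblastoid LYMP1-003 cells, 16 hr compound treatment, 37 C. Concentration-response fitted to standard Hill equation for AC50.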

Structure (SMILES)	Potency	activity change, negative = fewer live cells [%]
O=C(O)COc1ccc(Cl)cc1Cl	inactive	
c1ccc(N=Nc2ccccc2)cc1		-0.0892
CCOCN(C(=O)CCl)c1c(C)cccc1CC		-17.6
CNC(=O)O/N=C/C(C)(C)SC		0.714
CCNc1nc(Cl)nc(NC(C)C)n1		2.19
C=CCc1ccc(OC)cc1		-4.32
ClC1=C(Cl)C2(Cl)C3C4CC(C5OC45)C3C1(Cl)C2(Cl)Cl (stereo not given)	12.6 µM (active)	
ClC(Cl)=C(c1ccc(Cl)cc1)c1ccc(Cl)cc1	inactive	
CCc1cccc(CC)c1N(COC)C(=O)CCl		-4.6
C/C=C/c1ccc2c(c1)OCO2		-4.56
C=CCc1ccc2c(c1)OCO2		-4.8
COP(=S)(OC)Oc1ccc([N+](=O)[O-])cc1		-0.732
